Results published in PubChem BioAssay (NCI).
This is part of a sample that, as a whole, favours compounds with a hit. Of some 83,000 tested, about 20% had one in any assay.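 Testing used 96-well plates and a 48-hour single-concentration exposure. Example: -40 means 40% of the starting cells died.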 Unmarked numbers belong to inactive results. Calls of active or inactive are those of the source. How the source made its calls: active means growth percent below 10; inactive means the rest.

Tested on: MDA-MB-468 breast
Test: NCI-60 one-dose screen, 48 h (100 = growth as untreated, 0 = no growth, -100 = all killed)
Details: 10 µM unless noted

Point of comparison: `COc1ccc(C(C)=O)c(OC)c1`, growth 97.7%. Against it:
- C#CCn1cnc2c(Nc3cccc(NC(=O)C=C)c3)ncnc21 — lower, 78%
- O=[N+]([O-])c1cc(S(=O)(=O)c2ccc(F)c([N+](=O)[O-])c2)ccc1F — lower, 88.4%
- CCOc1cccc2c(NC(C)CCCN(CC)CC)c(C)cnc12 (centres undefined) — lower, 92.9%
- C#CCSc1nnnn1-c1ccc(Br)c(C)c1 — lower, 67.2%
- Cc1cc(N(CCCNc2ccnc3cc(Cl)ccc23)Cc2ccco2)nc(N2CCN(C)CC2)n1 — lower, 73.7%
- CCCCCCCCCCCCCCCCCN — higher, 101%
- CCCCn1c(C)nc2cc(Nc3nc(N4CCCCC4)nc4nc[nH]c34)ccc21 — lower, 36.1%
- O=C1CCCCN1CCCCC#Cc1cccc(C#Cc2cccnc2)c1 — lower, 73.8%
- CC1(C)OC2C(COC(c3ccccc3)(c3ccccc3)c3ccccc3)OC(c3c[nH]c4c(N)ncnc34)C2O1 (centres undefined) — lower, 30%
- COC(=O)CCC1=C(C)C2=NC1=CC1=NC(=CC3=NC(=Cc4[nH]c(/c(=C(/C)O)c4C)=C2)C(C(C)=O)=C3C)C(C)=C1CCC(=O)OC — higher, 108%
- COC(=O)c1sccc1-c1cc(O)c(C(=O)Nc2ccccc2)s1 — lower, 85.4%

`O=C(N/N=C/c1ccc(Cl)cc1Cl)c1ccc2nc(-c3ccc(Cl)cc3)[nH]c2c1` was tested, and the growth was -44.1% (active).
`C=C(C)[C@@H]1CC[C@]2(COCCCNCCCN)CC[C@]3(C)[C@H](CC[C@@H]4[C@@]5(C)CC[C@H](OCCCN)C(C)(C)[C@@H]5CC[C@]43C)[C@@H]12` was tested, and the growth was -67.8% (active).
